Compounds without any hit were thinned out: in the full panel of roughly 83,000, 20% have a hit.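 Interpretation: 100, growth as untreated; towards 0, rising growth inhibition; 0, no net growth; 0 to -100, cell death. Compounds scoring below 10 were considered active.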 Activity calls are given as the source filed them.
What was measured:
Assay in all cases: NCI-60 one-dose screen, 48 h (100 = growth as untreated, 0 = no growth, -100 = all killed)
Details in all cases: 10 µM unless noted
DU-145 prostate = system: DU-145 prostate
K-562 leukemia = system: K-562 leukemia
MALME-3M melanoma = system: MALME-3M melanoma
MDA-MB-231 breast = system: MDA-MB-231 breast
RXF 393 renal = system: RXF 393 renal
SF-268 CNS = system: SF-268 CNS
SF-539 CNS = system: SF-539 CNS
UACC-257 melanoma = system: UACC-257 melanoma
M14 melanoma = system: M14 melanoma
HCT-15 colon = system: HCT-15 colon
HT29 colon = system: HT29 colon
SNB-75 CNS = system: SNB-75 CNS
SNB-19 CNS = system: SNB-19 CNS
U251 CNS = system: U251 CNS
PC-3 prostate = system: PC-3 prostate
SK-MEL-5 melanoma = system: SK-MEL-5 melanoma
UACC-62 melanoma = system: UACC-62 melanoma
LOX IMVI melanoma = system: LOX IMVI melanoma
SK-MEL-28 melanoma = system: SK-MEL-28 melanoma

Measured: growth

OC(c1cc2c(Cl)cc(Cl)cc2c2cc(C(F)(F)F)ccc12)C1CCCCN1 (centres undefined)
active: DU-145 prostate -94.5% | K-562 leukemia -75.5% | MALME-3M melanoma -44% | MDA-MB-231 breast -73% | RXF 393 renal -90.9% | SF-268 CNS -82.9% | SF-539 CNS -81.5% | UACC-257 melanoma -67.1% | M14 melanoma -82.3% | HCT-15 colon -66.8% | HT29 colon -80.5% | SNB-75 CNS -91% | SNB-19 CNS -72.8% | U251 CNS -93% | PC-3 prostate -84% | SK-MEL-5 melanoma 8.25% | UACC-62 melanoma -72.4% | LOX IMVI melanoma -66.2% | SK-MEL-28 melanoma -75.4%

CCN(CC)CCCNc1cccc2c(C)cc(OC)nc12
inactive: DU-145 prostate 114% | K-562 leukemia 92.3% | MALME-3M melanoma 107% | MDA-MB-231 breast 81% | RXF 393 renal 93.9% | SF-268 CNS 104% | SF-539 CNS 88.8% | UACC-257 melanoma 98.9% | M14 melanoma 93.2% | HCT-15 colon 94.9% | HT29 colon 87.6% | SNB-75 CNS 76.8% | SNB-19 CNS 94.9% | U251 CNS 94.3% | PC-3 prostate 75.1% | SK-MEL-5 melanoma 91.3% | UACC-62 melanoma 85.3% | LOX IMVI melanoma 105% | SK-MEL-28 melanoma 103%

COc1cc(NC(C)CCCN)c2ncccc2c1Sc1ccc(Cl)cc1 (centres undefined)
inactive: DU-145 prostate 76.3% | MALME-3M melanoma 82.4% | MDA-MB-231 breast 36% | RXF 393 renal 57.9% | SF-268 CNS 70.5% | SF-539 CNS 75.9% | UACC-257 melanoma 65.1% | M14 melanoma 27.5% | HCT-15 colon 39.3% | SNB-75 CNS 48.7% | SNB-19 CNS 78.3% | U251 CNS 39.3% | PC-3 prostate 47.1% | SK-MEL-5 melanoma 67.3% | UACC-62 melanoma 81.2% | SK-MEL-28 melanoma 93.3%
active: K-562 leukemia -33.2% | HT29 colon -46.4% | LOX IMVI melanoma -62.4%

COc1ccc(NC(=O)C2c3ccccc3C(=O)N(CC(C)C)C2c2cccs2)cc1 (centres undefined)
inactive: DU-145 prostate 98.9% | K-562 leukemia 88.8% | MALME-3M melanoma 113% | MDA-MB-231 breast 92.1% | RXF 393 renal 79.2% | SF-268 CNS 95.1% | SF-539 CNS 98.9% | UACC-257 melanoma 97.2% | M14 melanoma 106% | HCT-15 colon 98.9% | HT29 colon 101% | SNB-75 CNS 92.6% | SNB-19 CNS 111% | U251 CNS 96% | PC-3 prostate 95.1% | SK-MEL-5 melanoma 89.1% | UACC-62 melanoma 89.5% | LOX IMVI melanoma 86.3% | SK-MEL-28 melanoma 105%

CSC(=S)N/N=C(\C)c1ccccn1
inactive: DU-145 prostate 16.1% | MDA-MB-231 breast 33.9% | SF-268 CNS 17.3% | HCT-15 colon 34.7% | HT29 colon 25.9% | SNB-75 CNS 35.5% | SNB-19 CNS 24.6% | U251 CNS 13.9% | PC-3 prostate 27% | LOX IMVI melanoma 12.7% | SK-MEL-28 melanoma 42.4%
active: K-562 leukemia 8.85% | MALME-3M melanoma -3.24% | RXF 393 renal 0.311% | SF-539 CNS 1.81% | UACC-257 melanoma 7.4% | M14 melanoma 1.91% | SK-MEL-5 melanoma -47.7% | UACC-62 melanoma -22.3%

C=C(CN1CC=CCC1)[C@@H]1CC[C@]2(C(=O)OC)CC[C@]3(C)[C@H](CC[C@@H]4[C@@]5(C)CC[C@H](OC(C)=O)C(C)(C)[C@@H]5CC[C@]43C)[C@@H]12
inactive: DU-145 prostate 107% | K-562 leukemia 57.9% | MALME-3M melanoma 92.9% | MDA-MB-231 breast 99.2% | RXF 393 renal 101% | SF-268 CNS 92.5% | SF-539 CNS 93.3% | UACC-257 melanoma 91.9% | M14 melanoma 86.1% | HCT-15 colon 105% | HT29 colon 75.3% | SNB-75 CNS 88.4% | SNB-19 CNS 86% | U251 CNS 83.2% | PC-3 prostate 61.4% | SK-MEL-5 melanoma 90.3% | UACC-62 melanoma 80.7% | LOX IMVI melanoma 99.7% | SK-MEL-28 melanoma 94.9%

CCOC(=O)c1sc2nc(-c3cc4ccccc4o3)cc(-c3ccc(Cl)cc3)c2c1N
inactive: DU-145 prostate 99.6% | K-562 leukemia 102% | MALME-3M melanoma 88.5% | MDA-MB-231 breast 106% | RXF 393 renal 124% | SF-268 CNS 97.3% | SF-539 CNS 120% | UACC-257 melanoma 114% | M14 melanoma 112% | HCT-15 colon 101% | HT29 colon 105% | SNB-75 CNS 74.7% | SNB-19 CNS 101% | U251 CNS 95.8% | PC-3 prostate 77% | SK-MEL-5 melanoma 110% | UACC-62 melanoma 66.8% | LOX IMVI melanoma 91.6% | SK-MEL-28 melanoma 108%

COc1cccc(NC(=O)[C@H](C(C)C)n2c(=O)[nH]c3ccccc3c2=O)c1
inactive: DU-145 prostate 107% | K-562 leukemia 90.4% | MALME-3M melanoma 104% | MDA-MB-231 breast 107% | RXF 393 renal 109% | SF-268 CNS 111% | SF-539 CNS 102% | UACC-257 melanoma 96.5% | M14 melanoma 107% | HCT-15 colon 104% | HT29 colon 101% | SNB-75 CNS 102% | SNB-19 CNS 117% | U251 CNS 96.8% | PC-3 prostate 95.1% | SK-MEL-5 melanoma 99.2% | UACC-62 melanoma 107% | LOX IMVI melanoma 99.7% | SK-MEL-28 melanoma 114%

COc1ccc(C(=O)c2c(N)nc3n2CCCC3)cc1OC
inactive: DU-145 prostate 107% | K-562 leukemia 90.6% | MALME-3M melanoma 99.9% | MDA-MB-231 breast 115% | RXF 393 renal 111% | SF-268 CNS 106% | SF-539 CNS 102% | UACC-257 melanoma 100% | M14 melanoma 103% | HCT-15 colon 98.4% | HT29 colon 94.7% | SNB-75 CNS 85.1% | SNB-19 CNS 110% | U251 CNS 98.5% | PC-3 prostate 101% | SK-MEL-5 melanoma 100% | UACC-62 melanoma 109% | LOX IMVI melanoma 97% | SK-MEL-28 melanoma 108%

Nc1ccc(C(OC(=O)c2cc3ccccc3c(Cc3c(O)c(C(=O)OC(c4ccc(N)cc4)(c4ccc(N)cc4)c4ccc(N)cc4)cc4ccccc34)c2O)(c2ccc(N)cc2)c2ccc(N)cc2)cc1
active: K-562 leukemia 7.72% | MALME-3M melanoma 5.78% | MDA-MB-231 breast -9.83% | UACC-257 melanoma 6.17% | HT29 colon 8.68% | SNB-75 CNS 8.57% | PC-3 prostate -3.26% | SK-MEL-5 melanoma -47.1%
inactive: DU-145 prostate 21.9% | RXF 393 renal 28% | SF-268 CNS 24.6% | SF-539 CNS 10.3% | M14 melanoma 14.9% | HCT-15 colon 49.6% | SNB-19 CNS 19% | U251 CNS 11.2% | UACC-62 melanoma 10.7% | LOX IMVI melanoma 24% | SK-MEL-28 melanoma 33.9%

CCOC(=O)Nc1ccc2nc(-c3cscn3)[nH]c2c1
inactive: DU-145 prostate 72.9% | K-562 leukemia 19.1% | MALME-3M melanoma 22% | MDA-MB-231 breast 59.9% | RXF 393 renal 39.2% | SF-268 CNS 66.5% | SF-539 CNS 62.9% | UACC-257 melanoma 66.6% | M14 melanoma 16.1% | HCT-15 colon 37.8% | HT29 colon 14.8% | SNB-75 CNS 33.1% | SNB-19 CNS 63.2% | U251 CNS 35% | PC-3 prostate 82.2% | SK-MEL-5 melanoma 31.9% | UACC-62 melanoma 45.4% | LOX IMVI melanoma 46.6% | SK-MEL-28 melanoma 53.4%

Nc1n[nH]c2ccc([C@@H]3Nc4c(F)cc5[nH]ncc5c4[C@H]4C5CCC(C5)[C@@H]34)cc12 (some centres undefined)
inactive: K-562 leukemia 13.9% | MALME-3M melanoma 32.7% | SF-268 CNS 36.1% | UACC-257 melanoma 62.1% | HCT-15 colon 19.8% | HT29 colon 11.7% | SNB-19 CNS 27.9% | U251 CNS 14.3% | PC-3 prostate 22.8% | UACC-62 melanoma 38.1% | LOX IMVI melanoma 20.3% | SK-MEL-28 melanoma 49.2%
active: DU-145 prostate 3.59% | MDA-MB-231 breast 4.87% | RXF 393 renal -0.647% | SF-539 CNS -39% | M14 melanoma 9.46% | SNB-75 CNS 7.8% | SK-MEL-5 melanoma 4.3%

O=NN(CC(=O)NNc1ccccc1)CC(=O)NNc1ccccc1
active: UACC-62 melanoma 3.99% | LOX IMVI melanoma 7.04%
inactive: DU-145 prostate 68.7% | K-562 leukemia 11.8% | MALME-3M melanoma 102% | MDA-MB-231 breast 58.7% | RXF 393 renal 84.9% | SF-268 CNS 59.7% | SF-539 CNS 72% | UACC-257 melanoma 95.4% | M14 melanoma 33.1% | HCT-15 colon 33.7% | HT29 colon 69.2% | SNB-75 CNS 90.8% | SNB-19 CNS 96.2% | U251 CNS 78.8% | PC-3 prostate 58.8% | SK-MEL-5 melanoma 90.5% | SK-MEL-28 melanoma 95.5%

COc1cc(/C=C/C(=O)c2ccc(NC(=O)CSc3nnc(-c4ccc(Cl)cc4)n3-c3ccccc3)cc2)cc(OC)c1OC
inactive: DU-145 prostate 80% | K-562 leukemia 44.3% | MALME-3M melanoma 101% | MDA-MB-231 breast 54.9% | RXF 393 renal 55.5% | SF-268 CNS 77.6% | SF-539 CNS 91.3% | UACC-257 melanoma 73.6% | M14 melanoma 76.1% | HCT-15 colon 49.8% | HT29 colon 74.8% | SNB-75 CNS 62.4% | SNB-19 CNS 76.4% | U251 CNS 69.7% | PC-3 prostate 69.7% | SK-MEL-5 melanoma 55.8% | UACC-62 melanoma 68.5% | LOX IMVI melanoma 73.9% | SK-MEL-28 melanoma 97.1%

CC(=O)c1ccc(-n2c(-c3cc(-c4ccsc4)n[nH]3)n[nH]c2=S)cc1
inactive: DU-145 prostate 110% | K-562 leukemia 105% | MALME-3M melanoma 106% | MDA-MB-231 breast 105% | RXF 393 renal 106% | SF-268 CNS 107% | SF-539 CNS 97.5% | UACC-257 melanoma 101% | M14 melanoma 97.8% | HCT-15 colon 96.5% | HT29 colon 94.1% | SNB-75 CNS 91.2% | SNB-19 CNS 101% | U251 CNS 102% | PC-3 prostate 84.3% | SK-MEL-5 melanoma 101% | UACC-62 melanoma 95.9% | LOX IMVI melanoma 99% | SK-MEL-28 melanoma 98.8%

CCOC(C)(c1ccc(Cl)cc1)C1CCNCC1 (centres undefined)
inactive: DU-145 prostate 102% | K-562 leukemia 65.3% | MALME-3M melanoma 99.9% | MDA-MB-231 breast 102% | RXF 393 renal 109% | SF-268 CNS 115% | SF-539 CNS 88.1% | UACC-257 melanoma 78.2% | M14 melanoma 86.6% | HCT-15 colon 94.8% | HT29 colon 85.2% | SNB-75 CNS 82.2% | SNB-19 CNS 101% | U251 CNS 92.4% | PC-3 prostate 82.6% | SK-MEL-5 melanoma 102% | UACC-62 melanoma 101% | LOX IMVI melanoma 65.2% | SK-MEL-28 melanoma 109%

— PubChem BioAssay (NCI)
